Reference: PubChem BioAssay AID1851 (National Center for Advancing Translational Sciences (NCATS), 2009)
Where “and” joins values, the source holds several entries; their conditions need not be identical. Identical values can stand only once. In all, about 16,000 compounds went through this assay and about 4,000 (25%) were called active. Another 26% or so got no clear call; they are omitted. Only a sample is shown. Unmarked numbers belong to inactive results. The call rests on the fitted dose curve; in most records, active means well fitted curve in the direction sought with a large enough effect; inconclusive means small, poorly fitted or top-dose-only effect, or effect the other way; inactive means no such curve, though single readings can be large or run the other way.

target: Cytochrome P450 2C9 (Homo sapiens) (UniProt P11712); assay: Cytochrome panel assay with activity outcomes; details: recombinant CYP, pro-luciferin dealkylation, luminescence, p450-cyp2c9; series mostly up to 57.1 µM
Sequence (P11712 whole entry, looked up): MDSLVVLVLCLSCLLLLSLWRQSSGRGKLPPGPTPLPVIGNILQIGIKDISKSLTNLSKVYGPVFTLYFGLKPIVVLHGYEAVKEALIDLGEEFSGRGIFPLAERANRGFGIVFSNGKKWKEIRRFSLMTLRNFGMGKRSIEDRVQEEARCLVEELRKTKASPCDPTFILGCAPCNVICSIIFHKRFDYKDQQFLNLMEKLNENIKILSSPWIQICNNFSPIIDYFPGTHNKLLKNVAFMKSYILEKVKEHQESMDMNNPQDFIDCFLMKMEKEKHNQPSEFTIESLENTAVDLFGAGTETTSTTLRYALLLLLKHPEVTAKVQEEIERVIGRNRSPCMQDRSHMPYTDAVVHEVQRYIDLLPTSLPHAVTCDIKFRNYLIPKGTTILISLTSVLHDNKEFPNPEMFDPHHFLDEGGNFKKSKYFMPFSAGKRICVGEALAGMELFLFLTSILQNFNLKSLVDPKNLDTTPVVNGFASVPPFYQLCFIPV
On the % scale 0 is the no-effect control and ±100 the full control effect.

Row | Structure (SMILES) | activity, negative = inhibition | AC50
1 | Cc1cc(C)c(-c2cc([C@H](C)O/N=C\[C@@H](C)[C@H](OCc3ccccc3)C(C)C)on2)c(C)c1 | -7.67% [at 11.4 µM] | –
2 | O=c1cc(-c2ccccc2)[nH]n1-c1ccc([N+](=O)[O-])cc1 | – | 10 µM (active)
3 | Cc1ccccc1-c1cncnc1NCc1ccccc1 | -7.47% [at 2.29 µM] | –
4 | O=S1(=O)N[C@H]2CC[C@@H]3NS(=O)(=O)N[C@H]4CC[C@H](N1)N4S(=O)(=O)N23 | -6.3% [at 11.4 µM] | –
5 | O=C(O)c1cc(C(=O)O)nc(C(=O)O)c1 | 13.5% [at 11.4 µM] | –
6 | CCOC(=O)N1CCN(C(=O)c2ccc(NC(C)=O)cc2)CC1 | – | inactive
7 | CC(C)=CC(=O)Nc1nnc(C(C)C)s1 | – | 10 µM (active)
8 | O=C(O)C1(C(=O)O)CCN(S(=O)(=O)c2ccccc2)CC1 | -9.03% [at 11.4 µM] | –
9 | COCCNC(=O)CCn1c(=O)oc2ccccc21 | – | inactive
10 | Cc1cc(Br)ccc1NC(=O)CCSc1ccccc1 | – | 8.91 µM (active)
11 | NNC(=O)CNC(c1ccccc1)c1cc(Br)ccc1NC(=O)c1ccccc1Br (centres undefined) | – | 3.16 µM (active)
12 | Cc1ccc(S(=O)(=O)NC(=O)OC23COCN2COC3)cc1 | -0.0498% [at 11.4 µM] | –
13 | CCN1C(=O)[C@H]2[C@H]3[C@H](O)[C@H](O)C/C(=N/OCC(C)C)[C@@H]3CC[C@@H]2C1=O | 28.3% [at 11.4 µM] | –
14 | c1ccc(CNc2nc(-c3ccc4c(c3)OCO4)nc3ccccc23)cc1 | -26.1% [at 2.29 µM] | –
15 | COc1ccc(NC(=O)N2CCCC3(CCN(S(C)(=O)=O)CC3)C2)cc1 | – | inactive
16 | CN1CCN(c2ncnc3ccc(-c4cccc(NS(C)(=O)=O)c4)cc23)CC1 | 22.3% [at 2.29 µM] | –
17 | COc1ccc(/C=N\NC(=O)O)cc1 | -7.71% [at 11.4 µM] | –
18 | CN(Cc1ccco1)c1cc(-c2ccc3c(c2)OCO3)ncn1 | -13% [at 2.29 µM] | –
19 | O=C(c1cccc(F)c1)N1CCC2(CCCN(Cc3cc(C(F)(F)F)cc(C(F)(F)F)c3)C2)CC1 | – | inactive
20 | CN1CCN(c2ccc([N+](=O)[O-])cc2NC(=O)c2ccccc2Cl)CC1 | – | inactive

Row | Structure (SMILES) | activity, negative = inhibition | AC50
21 | COCCn1c(=O)c(-c2cn(C)c3ccccc23)nc2cnc(Oc3cccc(Cl)c3)nc21 | – | inactive
22 | CC1CCN(c2ccc(/C=N/n3nnnc3N)cc2[N+](=O)[O-])CC1 | – | inactive
23 | CC(C)NC(=O)c1ccc2c(=O)n(Cc3ccco3)c(=S)[nH]c2c1 | – | inactive
24 | CC(=O)Nc1ccc(OC[C@@H](O)CNC(C)C)cc1 | – | inactive
25 | Cn1cccc1C(=O)N1CCC2(CCCN(Cc3ccc(C#N)cc3)C2)CC1 | – | inactive
26 | Cc1ccc(NC(=O)CCC(=O)NNS(=O)(=O)c2ccccc2)c(C)c1 | – | inactive
27 | C#CCN(C)CCCOc1ccc(Cl)cc1Cl | – | inactive
28 | Cc1cn([C@H]2C[C@H](O)[C@@H](COC(N)=O)O2)c(=O)[nH]c1=O | 18.3% [at 11.4 µM] | –
29 | CCCCCOC(=O)c1c(N)n(CCOC)c2nc3ccccc3nc12 | – | 5.01 µM (active)
30 | COc1ccc(-c2csc(NC(=O)CCn3cnc4ccccc4c3=O)n2)cc1OC | – | 1 µM (active)
31 | Clc1ccc(Sc2ccc(/C=N/n3cnnc3)o2)cc1 | – | 7.94 µM (active)
32 | Cc1cc(C)nc(NS(=O)(=O)c2ccc(N)cc2)n1 | 22.1% [at 25.6 µM] | –
33 | CN(C)c1ccc(NC(=O)c2cccc(N3C(=O)C4C5C=CC(C5)C4C3=O)c2)cc1 (centres undefined) | – | inactive
34 | Nc1ccc(S(=O)(=O)NCCS(=O)(=O)O)cc1 | 9.74% [at 11.4 µM] | –
35 | CCOC(=O)COc1c(OC)cc(Cl)cc1C1Nc2ccccc2C(=O)N1c1cccc(C)c1 (centres undefined) | – | 0.708 µM (active)
36 | CN(C)C(=O)c1ccc(-c2nc(-n3ccnc3)c3ccccc3n2)cc1 | -0.507% [at 2.29 µM] | –
37 | Cn1cc(-c2nc3cnc(N4CCNCC4)nc3n(Cc3ccc(F)cc3)c2=O)c2ccccc21 | – | 10 µM (active)
38 | Cc1ccc(C(=O)N/C(=C\c2ccc([N+](=O)[O-])cc2)C(=O)NCCc2ccccc2)cc1 | – | inactive
39 | CCOc1ccc2ccccc2c1C(=O)N[C@@H]1C(=O)N2[C@@H]1SC(C)(C)[C@@H]2C(=O)O | -13.4% [at 25.6 µM] | –
40 | Cc1ccc2c(c1)N(CCC(=O)NCc1cccnc1)C(=O)CO2 | – | 14.1 µM (active)

Row | Structure (SMILES) | activity, negative = inhibition | AC50
41 | COc1ccccc1CNc1ccnc(-c2ccc3c(c2)OCO3)n1 | -27.5% [at 2.29 µM] | –
42 | Cc1nc(Oc2ccc(Cl)cc2)c2oc3ccccc3c2n1 | – | inactive
43 | CCOc1ccc2[nH]c(=O)c(CN(CCc3ccccc3)C(=O)N3CCCC3)cc2c1 | – | 7.94 µM (active)
44 | Cc1oc(=O)c(NC(=O)c2ccccc2)cc1C(=O)c1ccccc1 | – | 12.6 µM (active)
45 | c1ccc(Nc2ncnc3ccc(-c4cccnc4)cc23)cc1 | 5.26% [at 2.29 µM] | –
46 | CCCc1cc(=O)[nH]c(SCc2cc(Cl)ccc2OC(F)F)n1 | – | 2.82 µM (active)
47 | COc1ccc(-c2csc(N3C(=N)SCC3=O)n2)cc1 | – | 3.55 µM (active)
48 | O=C(Nc1ccc2oc(=O)c(C(=O)O)cc2c1)Oc1ccccc1 | -10.6% [at 11.4 µM] | –
49 | O=C(CSCc1ccccc1)Nc1cccc(C(=O)Nc2ccccc2C(=O)O)c1 | – | 0.447 µM (active)
50 | COc1cc(CNC(=O)CCCC/C=C\C(C)C)ccc1O | – | 2 µM (active)
51 | CO[C@@H]1COC(=O)[C@H](Cc2ccccc2)NC(=O)C/C=C\[C@@H](C)[C@H](OC)COC(=O)[C@@H](C)NC(=O)C/C=C\[C@H]1C | -11.8% [at 11.4 µM] and -14.5% [at 11.4 µM] | –
52 | CC(=O)OCC(=O)[C@@]1(O)CC[C@@H]2[C@H]3CCC4=CC(=O)C=C[C@]4(C)[C@]3(F)[C@@H](O)C[C@@]21C | -6.12% [at 25.6 µM] | –
53 | C[C@H](c1ccccc1)N1C(=O)[C@H]2[C@@H]3[C@H](O)[C@H](O)CC(=O)[C@H]3CC[C@H]2C1=O | 20% [at 11.4 µM] | –
54 | C[N+]1(C)CCC(=C(c2ccccc2)c2ccccc2)CC1 | – | inactive
55 | COc1ccc(OC(=O)c2ccncc2)cc1 | – | 4.47 µM (active)
56 | CC(C)CNC(=O)c1ccc(COc2ccc(Cl)cc2Cl)o1 | – | 3.55 µM (active)
57 | CC(=O)CCCCn1c(=O)c2c(ncn2C)n(C)c1=O | – | inactive
58 | Cn1cccc1C(=O)N1CCC2(CCCN(C(c3ccccc3)c3ccccc3)C2)CC1 | – | 12.6 µM (active)
59 | COc1cccc2c1OC1(C)CC2/C(=C(\C)O)C(=O)N1 (centres undefined) | – | inactive
